Source: PubChem (University of Kansas High Throughput Screening Laboratory)
mHTT-CaM PPI inh – mutant huntingtin-calmodulin interaction inhibitors – biochemical, AlphaScreen, primary screen. P42858. AlphaScreen His-mHTT/GST-CaM binding, luminescence. inhibition, % at 15 µM. 190,000 compounds, 3.6% hits. AID 1671202, 2021;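 further: 0% = both proteins with DMSO and 100% = one protein alone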
Pf apPOL block – Pf-apPOL inhibitors, biochemical, fluorescence | Plasmodium falciparum apicoplast DNA polymerase (apPOL) | Recombinant Pf-apPOL, molecular beacon fluorescence, 1.5 h | inhibition, % at 10 µM | 210,000 compounds, 0.25% hits | AID 1794808, 2022
Numbers without * were called inactive; i = inactive; · = no result given; ! = a repeat was not active. Hits are enriched below; roughly 3.5% of the tested compounds scored in any of these assays. No stated cut-off is given here; in the data, active means inhibition above about 50%; inactive means the rest.

SMILES	mHTT-CaM PPI inh	Pf apPOL block
CN(Cc1ccccc1)C(=O)C1CCN(c2cnn(Cc3ccccc3)c(=O)c2)CC1	17	-17
Cc1cccc(N2CCN(C(=O)c3cn4c(n3)COCC4)CC2)c1C	5	0
Cn1cc(Br)c(C(=O)ON=C2CCCCC2)n1	-4	-5
C=CCn1c(=N)n(CC(=O)c2ccc(Cl)c(Cl)c2)c2ccccc21	-46	-4
CC(=O)c1cccc(Nc2nc(-c3ccc(Cl)c(Cl)c3)cs2)c1	3	1
COc1cc(C2C=C(c3cccc(Br)c3)Nc3ncnn32)cc(OC)c1OC (centres undefined)	100*	-9
Cn1nc(C(=O)NCc2ccccc2)c2c1CCN(C(=O)c1ccccc1Cl)C2	34	-10
O=C(CSc1ccccn1)Nc1ccc(Br)cc1	-12	3
O=C(NCc1ccccc1)c1nnc(N2CCCCC2)c2ccccc12	1	-6
CC(=O)Nc1cccc(N2CC(C(=O)NCCc3cccs3)CC2=O)c1 (centres undefined)	-3	-2
CCCCC(=O)NC(c1ccc([N+](=O)[O-])cc1)c1ccc2cccnc2c1O (centres undefined)	100*	3
Cc1nc2c(C(=O)NC(C)C)cnn2c(C)c1Cc1cccc(Cl)c1	70*	5
N#CC(=NOC(=O)c1ccc(C(F)(F)F)cc1)S(=O)(=O)c1cccs1	·	11
Oc1oc(-c2ccccc2Br)nc1C=Nc1cccc(Cl)c1	4	-5
CC(C)[C@@H](COc1ccccc1)N1CCN(Cc2ccccc2)CCC1=O	-1	-6
COc1ccc(CC(=O)N2CCC(c3nc(C(=O)N(C)C)c(C)o3)CC2)cc1Cl	12	-2
O=C(NC(=O)N1CCSCC1)c1c(F)cccc1F	·	2
CC(=O)Nc1ccc(-c2cn3nc(-c4ccccc4)sc3n2)cc1	58*	0
CN(C)CCNC(=O)c1ccc(-c2ccccc2)cc1	1	0
CC1=NN(C(=O)c2ccccc2)C(O)(c2ccc(Br)cc2)C1 (centres undefined)	17	-3
C=C1CCN([C@@H](CC(C)C)C(=O)NCc2ccc(OC)cc2)S(=O)(=O)c2ccccc21	-6	-3
O=C(CCCOc1ccc(Cl)cc1Cl)N1CCN(c2ccc(F)cc2)CC1	76*	9
COc1cc(NC(=O)N2CC3CCCN3c3ccccc32)cc(OC)c1OC (centres undefined)	62*	4
Cc1nccn1CC(O)Cn1c2ccc(Cl)cc2c2cc(Cl)ccc21 (centres undefined)	100*	3
O=S(=O)(Nc1ccc(Cn2cncn2)cc1)c1ccc2c(c1)CCC2	-1	0
SMILES	mHTT-CaM PPI inh	Pf apPOL block
Nc1ccc(-c2nc3ccc(Oc4ccc5nc(-c6ccc(N)cc6)[nH]c5c4)cc3[nH]2)cc1	84*	-3
O=C(Nc1ccccc1Cl)N1CC2CC(NS(=O)(=O)c3ccccc3)C1C2 (centres undefined)	-2	-5
Cc1cccc(NC(=O)C2CC(=O)N(CCc3c[nH]c4ccc(Cl)cc34)C2)c1C (centres undefined)	71*	7
COc1ccc(C2CC(c3cccc(Br)c3)Nc3ncnn32)c(OC)c1OC (centres undefined)	60*	-4
COc1cc(OC)c(OC)cc1/C=N/n1c(-c2cc(OC)c(OC)c(OC)c2)n[nH]c1=S	i	·
O=C(C1c2ccccc2CCN1C(=O)C1CC1)N1CCN(c2ccc(F)cc2)CC1 (centres undefined)	55*	-2
CCOc1ccccc1C1N(c2ccc(F)cc2)C(=O)C2CCCN21 (centres undefined)	1	-1
Cn1c(SCC(=O)Nc2cccc([N+](=O)[O-])c2)nnc1-c1ccc(N)cc1	4	0
Cc1nc(C)c(Cc2ccccc2C)c(N2CCN(C(=O)N(C)C)CC2)n1	5	1
COc1ccc2c(c1OC)C(=O)OC2CC(=O)c1cc(O)cc(O)c1 (centres undefined)	-1	13
Cn1cc(-c2ccncc2)cc1C(=O)NCc1cccs1	0	-12
CCC(C)NC(=O)NCc1cccnc1-c1ccc(OC)cc1 (centres undefined)	-8	-11
C=CCNC(=O)c1c[nH]c2ccc(S(=O)(=O)N(C)c3ccccc3C)cc2c1=O	35	-11
CC(C)CC(C(=O)Nc1cccc(Cl)c1)N1C(=O)c2ccccc2C1=O (centres undefined)	63*	1
COc1ccc(CN2COc3ccc4c(c3C2)OC(=Cc2ccco2)C4=O)cc1	51*	-6
COCCN=C1Nc2ccccc2NC12CCCN(C(=O)Nc1ccc(OC)cc1C)C2 (centres undefined)	70*	-2
COc1cccc(C(=O)NCCSc2c[nH]c3ccccc23)c1	9	-4
COc1ccc(C(=O)Nc2nc3ccc(C)cc3s2)cc1OC	51*!	2
COc1ccccc1N1CCN(CC(O)COc2cccc3ccccc23)CC1 (centres undefined)	23	-7
O=S(=O)(NCCc1ccccc1)c1ccc2[nH]c3c(c2c1)CCCC3	95*	-1
CC1CCCCN1S(=O)(=O)c1ccc2[nH]c(=O)cc(C(=O)NCc3ccccc3Cl)c2c1 (centres undefined)	63*	36
Cc1noc(C2CN(C(=O)c3n[nH]c4ccccc34)CC23CCOCC3)n1 (centres undefined)	0	-4
COc1cccc(CC(=O)NCc2cccnc2-c2ccccc2)c1	-6	-2
O=C1c2ccccc2-c2onc3ccc(N4CCOCC4)c1c23	17	-1
Cc1cccc(C2=NN(c3ccccc3)[C@H](CO)[C@H]2c2ccc(F)cc2)c1	81*	-7
SMILES	mHTT-CaM PPI inh	Pf apPOL block
c1ccc(-c2csc(NCc3ccco3)n2)cc1	24	-9
Cc1ccc(-c2cnc(N3CCCC(C(=O)NCCCN4CCOCC4)C3)nc2)cc1 (centres undefined)	3	-4
CC1=C2CCCC2CCC1=NNC(N)=O (centres undefined)	·	-2
O=C(c1cnn2c(-c3ccccc3)ccnc12)N1CCN(Cc2ccccc2)CC1	8	-8
COc1ccc(C2SCC3C(=O)N(c4ccccc4)C(=S)N32)cc1O (centres undefined)	100*	-5
Cc1cc(NS(=O)(=O)c2ccc(NC(=O)C(Cl)(Cl)Cl)cc2)nc(C)n1	-5	86*
COc1cc([N+](=O)[O-])ccc1NC(=O)c1ccoc1C	15	3
CCC(C)NC(=O)C=Cc1cc(OC)ccc1OC (centres undefined)	-6	5
CCOC(=O)c1ccc2nc(NC(=O)Cn3c(=O)oc4ccccc43)sc2c1	20	-1
CC(c1ccccc1)N1COc2ccc3c4c(oc3c2C1)C(=O)c1ccccc1C4=O (centres undefined)	49	7
CC(=O)c1c(C(C)=O)c(C)n(Cc2ccc(Cl)cc2)c1C	53*	-11
COc1ccc(OC)c(NC(=O)N2CC(C)Oc3ccc(C)cc32)c1 (centres undefined)	62*	-16
COC[C@@H]1CCCN1c1ccc2c(c1)O[C@@H](COCc1ccccc1)CN([C@@H](C)c1ccccc1)S2(=O)=O	-3	0
N#Cc1ccc(C(=O)N2CCCC(COc3cccc(C(=O)NC4CC4)c3)C2)cc1 (centres undefined)	3	-4
